# This is a sample that favours compounds with a hit; in the whole collection about 11% have one here.
# ALDH1A1 inh: inhibitors of human aldehyde dehydrogenase 1A1; P00352; Purified ALDH1A1, NADH fluorescence, propionaldehyde substrate; Potency, µM (titrated, usually from 75.3 µM), without a hit: at the highest dose activity, negative = inhibition, actives largely listed as inhibitors; actives 7.3% (n = 220,000); active = well fitted inhibition curve with a large enough effect, not every such curve was filed as active; inconclusive = small, poorly fitted or top-dose-only effect, or another doubt; inactive = no such curve, though single readings can be large or run the other way;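 note: potency is the fitted concentration of half-maximal effect; plate controls were no enzyme wells and a reference inhibitor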
# Target sequence (P00352 whole entry, looked up): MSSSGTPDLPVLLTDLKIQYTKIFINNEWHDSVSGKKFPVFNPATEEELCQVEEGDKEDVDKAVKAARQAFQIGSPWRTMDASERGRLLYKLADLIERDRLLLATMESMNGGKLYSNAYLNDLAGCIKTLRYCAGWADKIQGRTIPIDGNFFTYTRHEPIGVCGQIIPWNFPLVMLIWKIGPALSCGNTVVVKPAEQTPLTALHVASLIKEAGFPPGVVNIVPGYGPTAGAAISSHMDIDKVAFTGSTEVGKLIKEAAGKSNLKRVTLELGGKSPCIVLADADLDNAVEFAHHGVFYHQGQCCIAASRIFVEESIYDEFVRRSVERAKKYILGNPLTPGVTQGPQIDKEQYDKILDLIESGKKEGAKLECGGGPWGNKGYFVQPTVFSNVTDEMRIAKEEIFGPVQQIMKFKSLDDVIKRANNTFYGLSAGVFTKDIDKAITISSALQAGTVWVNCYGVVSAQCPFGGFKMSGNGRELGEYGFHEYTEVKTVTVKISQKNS
# PNC inhibitor: perinucleolar compartment assembly inhibition. PC3M PTB-GFP, PNC prevalence imaging, 16 h; stronger effect = lower value. activity change (PNC), negative = inhibition, % at 10 µM. actives 3.1% (n = 140,000). AID 2417;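 active = readout at or below -70, meaning at least 70% loss of cells showing the perinucleolar compartment, a nuclear body marking cancer cells; inconclusive = readout between -30 and a set limit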;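 note: plate controls were DMSO wells for no effect and camptothecin positive control wells for full effect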
#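 Read-out is percentage of cells bearing a perinucleolar compartment, from automated 20x imaging of fixed, Hoechst-stained PC3M PTB-GFP cells. Cells were seeded 4 h, then exposed 16 h to compound (23 nl of library stock) in duplicate plates.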
# CBFb-RUNX1 inh: inhibitors of human CBF-beta and RUNX1 interaction. Q01196+Q13951. AlphaScreen CBFb-His/RUNX1-biotin binding, biochemical. Potency, µM (highest dose often 59.8 µM), inactives show top-dose activity, negative = inhibition, usual class: inhibitors. 230,000 tested, under 10 active. AID 1477; note: % of control where 0% means no effect
#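 Proteins preincubated together for 20 min at RT before compound addition; 15 min later, nickel and streptavidin beads were added and left 90 min prior to AlphaScreen measurement.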
# HTT aggregate: reduces HttQ103-GFP aggregates in PC12 cells | PC12 HttQ103-GFP aggregates, Acumen cytometry, 40 h | Potency, µM (doses to about 46.1 µM), for the others: at the top dose activity change, negative = inhibition, hits mostly inhibitors | actives 1.1% (n = 220,000) | AID 1688; note: potency is the fitted concentration of half-maximal effect; % is set by controls: 0 for no effect and ±100 for the full control effect; nearly all actives have a fitted effect of over 60% in size
#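 Using laser scanning cytometry, GFP-positive aggregates were counted after lysis of PC12 cells induced with 100 nM tebufenozide to express HTT exon 1 Q103–GFP. Compounds were tested in titration.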
# HTT cytoprotect: cytoprotection in Huntington HTT-Q103 PC12 cell model; PC12 HTT-Q103 induced, cytoprotection, ATP luminescence, 40 h; Potency, µM (titrated, usually from 56.4 µM), for inactives: cytoprotection (ATP increase), hits mostly activators; actives 0.14% (n = 230,000); AID 1471; note: potency is the fitted concentration of half-maximal effect; % of control where 0% means no effect; nearly all actives have a fitted effect of over 45% in size
#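 Compounds were screened for protection of PC12 cells against cell death after tebufenozide induction (100 nM final) of mutant Huntingtin exon 1 (Q103) fused to GFP.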
# HPGD block: HPGD (human) dehydrogenase inhibition. purified HPGD, NADH fluorescence kinetic, PGE2 substrate. P15428. Potency, µM, inactives show at the highest dose activity change, negative = inhibition, hits mostly inhibitors. actives 4.3% (n = 150,000); active = well fitted inhibition curve with a large enough effect, not every such curve was filed as active; inconclusive = small, poorly fitted or top-dose-only effect, or another doubt; inactive = no such curve, though single readings can be large or run the other way; note: potency is the fitted concentration of half-maximal effect; % is set by controls: 0 for no effect and ±100 for the full control effect
# Target sequence (P15428 whole entry, looked up): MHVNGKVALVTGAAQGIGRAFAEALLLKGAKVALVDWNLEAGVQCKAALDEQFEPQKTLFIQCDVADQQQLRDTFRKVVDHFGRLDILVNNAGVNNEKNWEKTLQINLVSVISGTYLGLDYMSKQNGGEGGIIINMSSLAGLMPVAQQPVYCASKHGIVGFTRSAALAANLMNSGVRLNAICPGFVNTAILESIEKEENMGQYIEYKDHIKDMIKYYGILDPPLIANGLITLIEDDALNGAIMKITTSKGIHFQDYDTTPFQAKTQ
#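 NADH formation kinetics: reaction with 30 uM PGE2 and 1 mM NAD+ (final), 20 nM enzyme, Tris-HCl pH 8 with Tween 20, after 15 min compound preincubation at room temperature. Fluorescence change, last versus first of five reads.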
# Numbers without * were called inactive; ? = inconclusive; · = no result given; [ ] = dose if it differs, or a comment. Unless noted, calls come from the whole dose curve; as a rule, active = well fitted curve in the direction sought with a large enough effect; inconclusive = small, poorly fitted or top-dose-only effect, or another doubt; inactive = no such curve, though single readings can be large; an effect the other way counts as inactive or inconclusive.
SMILES,ALDH1A1 inh,PNC inhibitor,CBFb-RUNX1 inh,HTT aggregate,HTT cytoprotect,HPGD block
O=C(CCC(=O)OCC(=O)c1ccc([N+](=O)[O-])cc1)NC1CCCCC1,2.82µM*,28.6,4.5%,25.7%,·,-20.0%
COc1cccc(/C=C2\SC(=S)N(CC3CCCO3)C2=O)c1 (configuration not stated),3.16µM*,-19.3,?,?,-1.9%[10 µM],-19.7%
CCOC(=O)c1c(C)oc2c1c(C(c1cccnc1)N1CCN(C)CC1)c(O)c1ccccc12 (configuration not stated),12.6µM*,-12.7,-0.5%,-5.1%,-0.6%,-28.2%
Oc1ccc(/C=N/N(Cc2ccccc2)c2ccccc2)c(O)c1O,10µM*,·,?,32.4%,-7.4%,·
C=CCNC(=O)N1CCc2nc(-c3ccc(OC)cc3C)c3c(c2C1)CO[C@@H](c1ccccc1)C3,?,·,3.8%[13.1 µM],·,7.3%[10 µM],-3.2%
S=C(NC1CCCCC1)N1CCc2ccccc2C1,?,-8.9,10.7%,7.08µM*,·,-19.3%
CCCCN(CC)CCCNC(=S)Nc1ccc2nc(N3CCN(CC)CC3)cc(C)c2c1,?,·,12.7%,?,-33.2%,·
COc1ccc(-c2coc3cc(OC(C)=O)cc(OC(C)=O)c3c2=O)cc1,68.5%,·,·,·,·,-28.8%
C[C@@H](C(=O)Nc1ccc2ccccc2c1)[C@H]1C[C@]1(C)[C@H](NC(=O)c1cnccn1)c1ccccc1,11.2µM*,-91.2*,0.5%[2.36 µM],?,-71.4%,-9.1%
C=C1CCN(C(CC(C)C)C(=O)NCc2ccc(Cl)cc2)S(=O)(=O)c2ccccc21 (configuration not stated),·,·,11.0%,·,·,·
CC(=O)N1CCN(C(=O)CC2OC(=O)c3ccccc32)CC1 (configuration not stated),5.01µM*,7.3,5.7%,-8.2%,-25.1%,?
Cc1ccc(NNC(=O)C(=O)N2CCCCC2)cc1,-2.7%,-89.9*,-0.4%,-7.1%,-15.9%[1.9 µM],-2.2%
Cc1cc(C)c2[nH]c(=O)c(CN(Cc3ccco3)C(=O)c3cccs3)cc2c1,17.8µM*,-20.3,0.8%,?,-98.4%[10 µM],?
CC(C)(C)OC(=O)NCCc1nnc(S(=O)(=O)Cc2ccc(Cl)cc2Cl)o1,2.82µM*,-4.5,-11.9%,20µM*,10.4%[0.074 µM],2.51µM*
COc1ccc(N=C2C(=O)Nc3c(C)cccc32)cc1,14.1µM*,36.6,-0.4%,15.4%,-2.5%,-0.1%
Cc1ccc(C(=O)N2NC(c3ccc(F)cc3)C3C(=O)N(c4ccc(C)c(C)c4)C(=O)C32)cc1 (configuration not stated),5.0%,-90.4*,1.4%[2.36 µM],-2.6%,·,?
NC(=S)Nc1ccc(Oc2ccc(NC(N)=S)cc2)cc1,28.2µM*,?,-3.8%,22.7%,12.1%,22.4µM*
Cc1ccc(/C=N/n2c(-c3ccncc3)n[nH]c2=S)s1,·,·,0.8%,-28.8%[9.22 µM],-21.7%[10 µM],·
O=C(NC1CCCc2ccccc21)C1CCN(c2c(N3CCCC3)c(=O)c2=O)CC1 (configuration not stated),·,·,·,·,4.9%,·
O=S(=O)(Nc1ccc2c(c1)OCCO2)c1cccc2nsnc12,25.1µM*,-3.0,-7.1%,8.6%[9.22 µM],17.9%,-13.3%
C=CCn1c(Cc2cccs2)nnc1SCC(=O)Nc1cccc(OC)c1,-2.3%,-4.7,9.4%,2.1%,-13.8%[0.074 µM],-4.3%
CCOC(=O)c1c(NC(=O)CCl)sc(CN(C)C)c1-c1ccccc1,7.08µM*,·,-2.9%,-27.9%,14.5%[10 µM],·
COC(=O)c1cccc(-n2c(C)cc(C=O)c2C)c1,7.94µM*,5.4,-4.5%,10.8%,·,-13.0%
COCC(=O)N1CCC[C@@]2(CCN(C(=O)Nc3ccc(OC)cc3)C2)C1,1.0%,·,·,·,?,-5.6%
CCOC(=O)C1OC1c1ccccc1 (configuration not stated),3.7%,·,4.7%[21.7 µM],·,-7.2%,-8.9%
SMILES,ALDH1A1 inh,PNC inhibitor,CBFb-RUNX1 inh,HTT aggregate,HTT cytoprotect,HPGD block
Cc1noc(-c2ccc(CSCCC(=O)O)cc2)c1NC(=O)OC(C)c1ccccc1Cl (configuration not stated),·,·,18.0%,·,·,·
Nc1nc(C(=O)N2CCOCC2)nn1S(=O)(=O)c1ccc(Cl)cc1,18.1%,?,4.7%,-20.1%,-2.2%,-4.2%
COc1ccc(NC(=O)CSc2nnc(-c3ccccc3Cl)n2Cc2ccco2)c(OC)c1,14.1µM*,10.7,3.0%,-1.0%,-7.9%[0.074 µM],·
O=C(Nc1ccc(S(=O)(=O)C(F)F)cc1)c1cccc(S(=O)(=O)N2CCOCC2)c1,?,-22.7,10.1%,?,22.0%[10 µM],-15.6%
Cc1ccc2c(Cl)c(C(=O)NCC3CCCO3)sc2c1 (configuration not stated),-9.0%,34.5,-0.1%,0.0%,-14.8%,14.1µM*
Cc1cc2cc(CN(Cc3cccs3)C(=S)NCc3ccco3)c(=O)[nH]c2cc1C,?,49.2,-20.4%,-16.0%,3.9%[10 µM],?
COCCCNC(=O)c1ccc2c(c1)OCO2,-2.2%,23.5,-4.3%,-3.6%,9.7%[1.9 µM],6.31µM*
CCOCc1[nH]c(=S)[nH]c(=O)c1Cc1ccc(OC(C)C)cc1,12.6µM*,·,1.6%,12.5%[9.22 µM],-2.8%[10 µM],·
COC(=O)C(C)Sc1nnc(Cc2cc(=O)[nH]c(=O)[nH]2)n1-c1ccc(OC)cc1 (configuration not stated),6.9%,-25.6,5.3%,4.8%,-2.4%,-1.2%
O=C1NC(=Nc2ccccc2)S/C1=C\C=C\c1ccco1,14.1%,?,-2.1%,22.2%,-14.6%[10 µM],28.2µM*
O=S(=O)(Nc1ncnc2c1oc1ccccc12)c1ccc(Cl)s1,11.7%,15.8,-1.0%,31.8%[9.22 µM],6.6%[10 µM],-6.6%
COc1ccc(/C=C/C(=O)NCC(=O)N2CCC(N(C)CCN3CCOCC3)CC2)cc1OC,?,·,1.5%,10.0%,-40.4%,·
C/C1=C2/[N-]C(C(CC(N)=O)[C@@]2(C)CCC(=O)NCC(C)OP(=O)([O-])O[C@H]2[C@@H](O)[C@@H](n3cnc4cc(C)c(C)cc43)O[C@@H]2CO)[C@]2(C)N=C(/C(C)=C3N=C(/C=C4N=C1C(CCC(N)=O)C\4(C)C)[C@@H](CCC(N)=O)[C@]\3(C)CC(N)=O)[C@@H](CCC(N)=O)[C@]2(C)CC(N)=O.CC(=O)O.[Co] (some centres not stated),·,·,·,1.2%,3.2%,·
CCn1ncc(C2=NOC(C(=O)NCc3ccc(Cl)cc3)C2)c1C (configuration not stated),-0.2%,-82.0*,5.4%,?,-111.3%,-13.6%
O=C(Oc1ccccc1)N1CCC[C@@]2(CCN(c3ccncc3)C2)C1,2.8%,·,·,·,23.3%,2.8%
C=CCN1C(=O)C2(c3ccccc31)C1CCCC=C1C(C#N)=C(N)C2(C#N)C#N (configuration not stated),10µM*,-28.7,-9.6%,2.7%,12.5%[10 µM],-13.1%
COc1ccccc1CN(Cc1nc2ccccc2c(=O)[nH]1)C(=O)Nc1ccc(C)cc1,-9.5%,-15.2,5.5%,18.3%,-43.4%,-16.0%
N#CCCn1c(=O)c(-c2ccc(F)cc2)nc2cnc(Oc3ccccc3)nc21,?,·,·,·,-3.8%,-10.3%
Cc1ccccc1NS(=O)(=O)c1ccc2c(c1)n(C)c(=O)n2C,?,·,10.3%,3.1%[9.22 µM],-3.2%[10 µM],·
N[C@H](C(=O)O)c1cccc(O)c1,14.0%,·,-16.0%,·,-43.7%,-10.1%
CC(C)(C)OC(=O)NCCCC1=CC2=CC(=O)C(C)(OC(=O)c3cnc4ccccc4n3)C(=O)C2=CO1 (configuration not stated),0.0%,·,-10.1%,·,-7.6%,-11.4%

# From PubChem
